“And” between values parts separate entries of the source, which are not always exact repeats. Equal values may be shown once. Records with an inconclusive call do not appear. Values without a mark were called inactive. The source made the active and inactive calls. Calls come from the whole dose curve; as a rule, active = well fitted cell-killing curve with a large enough effect in the repeat runs; inconclusive = weak or mixed curves, or effect the other way; inactive = no such curve, though single readings can be large or run the other way.
% is set by controls: 0 for no effect and ±100 for the full control effect; potency is the fitted concentration of half-maximal effect.

The assay can be described thus: qHTS assay to identify small molecule antagonists of the thyroid receptor (TR) signaling pathway - cell viability counter screen (AID 743064). Note: nearly all actives have a fitted effect of over 50% in size. The note with it: GH3.TRE-Luc viability, CellTiter-Fluor, 24 h; series mostly up to 70.3 µM; activity change, negative = cytotoxic: at the top concentration. From the text:
National Center for Advancing Translational Sciences [NCATS]
NIH Chemical Genomics Center [NCGC]
U.S. Environmental Protection Agency [EPA]
National Institutes of Environmental Health Sciences [NIEHS]
National Toxicology Program [NTP]
U.S. Food and Drug Administration [FDA]
Thyroid receptor (TR), a nuclear hormone receptor, plays an important role in development, proliferation, differentiation, metabolism, brain function, and cardiovascular system. […] To profile the Tox21 10K compound library in TR signaling, a cell-based GH3-TRE-Luc assay (GH3.TRE-Luc cell line, developed by the laboratory of Dr. Albertinka J. Murk, Wageningen University) was used to measure the inhibition of TR. GH3 (rat pituitary tumor) cells stably expressing a TR activity sensor consisting of two TR response elements and a luciferase reporter gene. The cytotoxicity of the Tox21 compound library against the GH3.TRE-Luc cell line was tested in parallel by measuring the cell viability using CellTiter-Fluor assay (Promega, Madison, WI) in the same wells.
Tox21 Assay Protocol Summary:
GH3.TRE-Luc cells were dispensed at 1500 cells/4 uL/well into 1536-well white solid bottom plates using a Multidrop Combi dispenser (Thermo Fisher Scientific Inc., Waltham, MA). After the assay plates were incubated at 37 C for 4 hours, 23 nL of library compound or DMSO controls was transferred to the assay plates by a pintool station (Kalypsys, San Diego, CA), followed by addition of 1 ul of T3 (1 nM, final concentration in the wells) to stimulate TR transactivation. The assay plates were incubated at 37 C for 23.5 h, and then 1 uL of CellTiter-Fluor reagent (Promega, Madision, WI) of measuring cytotoxicity was added to each well using a Bioraptr Flying Reagent Dispenser (FRD) workstation (Beckman Coulter, Indianapolis, IN, USA). The plates were incubated at 37C and 5% CO2 for additional 30 min, and fluorescence intensity was measured by a ViewLux plate reader (PerkinElmer, Shelton, CT).
Turning to `CC(C)(C)CC(C)(C)c1ccc(OCCO)cc1`, the Potency was 11.9 µM (active) and 60.8 µM (active).
Consider `Cc1cc(O)c2c(O)c3c(O)cccc3cc2c1`, for which the “activity change, negative = cytotoxic” value was -22.6%.
Consider `CCC(C)=O`, for which the “activity change, negative = cytotoxic” value is 2.3%.
Regarding `NC(=O)Nc1ccc(Cl)c(Cl)c1`, the “activity change, negative = cytotoxic” value is -25.1%.
For `CCc1cccc(N(C)C(N)=Nc2cccc3ccccc23)c1`, the Potency was 18.8 µM (active).
On to `C=CCOC(=O)/C=C\C(=O)OCC=C`, for which the “activity change, negative = cytotoxic” value is -1.9% [at 95 µM].
On the same count and under the same terms, with `Cc1cc(O)c(C(C)C)cc1Cl` the figure was 11.6%; with `O=C(C(=O)c1ccccc1)c1ccccc1`, 7.44%; with `CC1C2CC(CC2C2CCCC(O)C2)C1(C)C` (stereo not given), 20.6%.
The same measure, in the same setting: with `CCCCC(CC)CNCC(CC)CCCC` (stereo not given) the figure was -0.199%.
As for `CN1CCN(CCCN2c3ccccc3Sc3ccc(S(=O)(=O)N(C)C)cc32)CC1`, the Potency was 14.3 µM (active).
For the molecule `CO[C@H]1O[C@H](CO)[C@@H](O)[C@H](O)[C@H]1O`, the “activity change, negative = cytotoxic” value was 0.203%.
Still for that read-out and setting: with `CCCCCC=CCC=CCCCCCCCC(=O)OCC` the figure was 11.6%.
On the same count and under the same terms, for `C=CC(=O)NCOCC(C)C` the value was 0.911%.
As for `Oc1ccc(Nc2ccccc2)cc1`, the Potency is 54.5 µM (active).
As to `CCCOc1ccc(S(=O)(=O)N2CCN(CC)CC2)cc1-c1nc2c(CC)n(Cc3ccccn3)nc2c(=O)[nH]1`, the “activity change, negative = cytotoxic” value is -12.1%.
Same read-out and setting: with `O=C1NCCN1` the figure was -1.99%; with `CCCCCCCCSCCO`, -15.7%; with `COc1ccc(C(=O)c2cccc(O)c2)c(OC)c1`, -23.5%.
The same measure, in the same setting: for `CC(=O)[C@H]1CC[C@H]2[C@@H]3C=CC4=CC(=O)CC[C@@]4(C)[C@@H]3CC[C@]12C` the value was -16.2% [at 32.5 µM]; for `CCn1cc(C(=O)O)c(=O)c2cc(F)c(N3CCNCC3)nc21`, -3.91% [at 32.5 µM].
In the case of `Nc1nc(Cl)nc2c1ncn2[C@@H]1O[C@H](CO)[C@@H](O)[C@@H]1F`, the Potency was 0.237 µM (active).
Regarding `COCCOC`, the “activity change, negative = cytotoxic” value is -0.141%.
`O=c1[nH]c2ccc(S(=O)CCN3CCC(Cc4ccc(F)cc4)CC3)cc2o1` (stereo not given): the “activity change, negative = cytotoxic” value was -11.4%.
The same measure, in the same setting: for `O=C1OCCN1/N=C/c1ccc([N+](=O)[O-])o1` the value was -17.1%.
With `CCOC(=O)CC(=O)C(=O)OCC`, the “activity change, negative = cytotoxic” value is 21.2%.
On to `CCC(Cc1ccccc1)(C(=O)c1ccc(N2CCOCC2)cc1)N(C)C` (stereo not given), for which the “activity change, negative = cytotoxic” value was -1.95%.
Consider `CCCCCCOC(=O)CCCCCCCC(=O)OCCCCCC`, for which the “activity change, negative = cytotoxic” value was 6.24%.
Regarding `c1cnc2c(n1)CCCC2`, the “activity change, negative = cytotoxic” value was 0.933%.
With `Nc1ccc(C(=O)OCCCOC(=O)c2ccc(N)cc2)cc1`, the “activity change, negative = cytotoxic” value was -1.76%.
Still for that read-out and setting: for `CCOC(=O)c1ccccc1C` the value was 0.899%.
Consider `O=C(CS)OCCOC(=O)CS`, for which the “activity change, negative = cytotoxic” value is -16.1%.
As to `Oc1cc(O)c(Cl)cc1Cl`, the “activity change, negative = cytotoxic” value was 15.7% [at 95 µM].
As for `C=CC(C)(O)CCCC(C)CCCC(C)CCCC(C)C` (stereo not given), the “activity change, negative = cytotoxic” value is 18.9%.
Same read-out and setting: for `CC(C)CCCC(=O)O` the value was 11.8%; for `O=C(Nc1ccccc1)Nc1ccccc1`, -2.84% [at 95 µM].
As for `CO[C@H]1C=CO[C@@]2(C)Oc3c(C)c(O)c4c(O)c(c5c(c4c3C2=O)=NC2(CCN(CC(C)C)CC2)N=5)NC(=O)/C(C)=C\C=C/[C@H](C)[C@H](O)[C@@H](C)[C@@H](O)[C@@H](C)[C@H](OC(C)=O)[C@@H]1C`, the Potency was 29.8 µM (active).
As to `[O]=[Bi]`, the activity change, negative = cytotoxic is 1.51% [at 8.44 µM].
On the same count and under the same terms, with `CCOC(=O)[C@@H](C)Oc1ccc(Oc2nc3ccc(Cl)cc3o2)cc1` the figure was -10.9%.
Same read-out and setting: for `Cc1ccnc2ccccc12` the value was 7.57%.
